# “And” between values parts separate entries of the source, which are not always exact repeats. Equal values may be shown once. More than one record can exist for a structure, and the calls need not agree. The source made the active and inactive calls. How the source made its calls: active means hit-call score of the fitted dose curve at least 0.9, where 1 is the maximum; inactive means score below 0.9.
# Tests used:
# [1] = read-out: Tissue plasminogen activator (tPA), PLAT (gene 5327); test: BSK_BE3C_tPA: BioMAP Diversity Plus: BE3C Assay for Tissue plasminogen activator (tPA) Biomarker Activity (AID 2283041); settings: primary human bronchial epithelial cells; actives raise or lower the signal;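 on outcome: tPA level quantified by ELISA one day after compound addition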
# Summary of the method: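 Primary human lung bronchial epithelial cultures receive test chemical; after 24 h, tPA is quantified by ELISA, and gain or loss of signal is fitted bidirectionally relative to DMSO baseline.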
# [2] = read-out: Interleukin-8 (IL8), CXCL8 (gene 3576); test: BSK_CASM3C_IL8: BioMAP Diversity Plus: CASM3C Assay for Interleukin-8 (IL8) Biomarker Activity (AID 2283042); settings: primary human coronary artery smooth muscle cells; actives raise or lower the signal;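 further: IL-8 protein level quantified by ELISA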
# [3] = read-out: Human Leukocyte Antigen - DR isotype (HLADR), HLA-DRA (gene 3122); test: BSK_CASM3C_HLADR: BioMAP Diversity Plus: CASM3C Assay for Human Leukocyte Antigen - DR isotype (HLADR) Biomarker Activity (AID 2283043); settings: primary human coronary artery smooth muscle cells; actives raise or lower the signal;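 further: cell-surface HLA-DR protein level quantified by ELISA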
# [4] = read-out: Macrophage colony-stimulating factor (MCSF), CSF1 (gene 1435); test: BSK_CASM3C_MCSF: BioMAP Diversity Plus: CASM3C Assay for Macrophage colony-stimulating factor (MCSF) Biomarker Activity (AID 2283044); settings: primary human coronary artery smooth muscle cells; actives raise or lower the signal;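 further: M-CSF protein amount quantified by ELISA after 24 h exposure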
# [5] = read-out: Low-density lipoprotein receptor (LDLR), LDLR (gene 3949); test: BSK_CASM3C_LDLR: BioMAP Diversity Plus: CASM3C Assay for Low-density lipoprotein receptor (LDLR) Biomarker Activity (AID 2283045); settings: primary human coronary artery smooth muscle cells; actives raise or lower the signal;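 further: LDLR protein level on the cell surface quantified by ELISA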
# [6] = read-out: Monocyte Chemoattractant Protein-1 (MCP1), CCL2 (gene 6347); test: BSK_CASM3C_MCP1: BioMAP Diversity Plus: CASM3C Assay for Monocyte Chemoattractant Protein-1 (MCP1) Biomarker Activity (AID 2283046); settings: primary human coronary artery smooth muscle cells; actives raise or lower the signal;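 further: MCP-1 level quantified by ELISA 24 h after dosing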
# [7] = BSK_CASM3C_Proliferation: Cell Proliferation Assessment in the BioMAP Diversity Plus: CASM3C Assay (AID 2283047); settings: primary human coronary artery smooth muscle cells;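 further: sulforhodamine B total protein stain as relative cell number at 560 nm; sub-confluent cells exposed 48 h before staining; fitted both ways against DMSO so gain or loss of cell number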
# [8] = read-out: Monokine induced gamma interferon (MIG), CXCL9 (gene 4283); test: BSK_CASM3C_MIG: BioMAP Diversity Plus: CASM3C Assay for Monokine induced gamma interferon (MIG) Biomarker Activity (AID 2283048); settings: primary human coronary artery smooth muscle cells; actives raise or lower the signal;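 further: MIG protein level measured by ELISA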
# [9] = read-out: serum amyloid A (SAA), SAA1 (gene 6288); test: BSK_CASM3C_SAA: BioMAP Diversity Plus: CASM3C Assay for serum amyloid A (SAA) Biomarker Activity (AID 2283049); settings: primary human coronary artery smooth muscle cells; actives raise or lower the signal;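 further: SAA protein level quantified by ELISA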
# [10] = BSK_CASM3C_SRB: Viability Assessment in the BioMAP Diversity Plus: CASM3C Assay (AID 2283050); settings: primary human coronary artery smooth muscle cells;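 further: total protein by SRB staining as cytotoxicity measure in parallel cultures; cells exposed to compound for 24 h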
SMILES,AC50 [1],outcome [2],outcome [3],AC50 [4],outcome [5],outcome [6],outcome [7],outcome [8],outcome [9],outcome [10],outcome [1],outcome [4],AC50 [6],AC50 [7],AC50 [3],AC50 [8],AC50 [10],AC50 [5],AC50 [2],AC50 [9]
CCn1c2ccccc2c2cc(N)ccc21,3.97 µM (active),inactive,inactive,0.426 µM (active),inactive,inactive,inactive,inactive,inactive,inactive,,,,,,,,,,
N#Cc1ccc(CC(=NNC(=O)Nc2ccc(OC(F)(F)F)cc2)c2cccc(C(F)(F)F)c2)cc1,,inactive,inactive,,inactive,inactive,inactive,inactive,inactive,inactive,inactive,inactive,,,,,,,,
O=C(O)C[C@H](O)C[C@H](O)/C=C/c1c(C2CC2)nc2ccccc2c1-c1ccc(F)cc1,0.0843 µM (active),inactive,inactive,0.0636 µM (active),inactive,,,inactive,inactive,inactive,,,0.0117 µM (active),0.129 µM (active),,,,,,
CCCCCCCCCC=O,,inactive,inactive,,inactive,inactive,inactive,inactive,inactive,inactive,inactive,inactive,,,,,,,,
Cc1cc(C2(c3cc(C)c(O)cc3C)OS(=O)(=O)c3ccccc32)c(C)cc1O,,inactive,inactive,,inactive,inactive,inactive,inactive,inactive,inactive,inactive,inactive,,,,,,,,
CC(C)c1ccc(C(C)C)cc1,23.3 µM (active),inactive,,32.4 µM (active),inactive,,,,inactive,,,,32.4 µM (active),31.4 µM (active),25.9 µM (active),31.3 µM (active),30.6 µM (active),,,
Nc1cc([N+](=O)[O-])ccc1O,,inactive,inactive,,inactive,inactive,inactive,inactive,inactive,inactive,inactive,inactive,,,11.8 µM (active),,,,,
O=P(c1ccccc1)(c1ccccc1)c1ccccc1,,inactive,inactive,,inactive,inactive,inactive,inactive,inactive,inactive,inactive,inactive,,,,,,,,
CC(=O)OCCC(C)CC(C)(C)C (stereo unspecified),,inactive,inactive,,inactive,inactive,inactive,inactive,inactive,inactive,inactive,inactive,,,5 µM (active),,,,,
COC(=O)c1ccc(C)cc1,,inactive,inactive,,inactive,inactive,inactive,inactive,inactive,inactive,inactive,inactive,,,,,,,,
CNC[C@H](O)c1cccc(O)c1,,inactive,inactive,,inactive,inactive,inactive,inactive,inactive,inactive,inactive,inactive,,,,,,,,
CN(CCOc1ccc(CC2SC(=O)NC2=O)cc1)c1ccccn1 (stereo unspecified),,inactive,inactive,,,inactive,inactive,inactive,inactive,inactive,inactive,inactive,,,,,,4.98 µM (active),,
OC[C@H]1O[C@H](O[C@]2(CCl)O[C@H](CCl)[C@@H](O)[C@@H]2O)[C@H](O)[C@@H](O)[C@H]1Cl,,inactive,inactive,,inactive,inactive,inactive,inactive,inactive,inactive,inactive,inactive,,,,,,,,
c1ccc2sc(SN(C3CCCCC3)C3CCCCC3)nc2c1,,inactive,inactive,,inactive,inactive,,inactive,inactive,inactive,inactive,inactive,,0.117 µM (active),,,,,,
Cc1ccc(O)c(C(C)(C)C)c1,,inactive,,,inactive,,,,inactive,,inactive,inactive,33.4 µM (active),29.1 µM (active),26.8 µM (active),33.2 µM (active),24.6 µM (active),,,
C=CCOC(=O)CCC1CCCCC1,,inactive,inactive,,inactive,inactive,inactive,inactive,inactive,inactive,inactive,inactive,,,,,,,,
COc1cc(C=O)ccc1OC(=O)C(C)C,,inactive,inactive,2.86 µM (active),inactive,inactive,inactive,inactive,inactive,inactive,inactive,inactive,,,,,,0.15 µM (active),,
O=C1OC2(c3cc(Br)c(O)c(Br)c3Oc3c2cc(Br)c(O)c3Br)c2c(Cl)c(Cl)c(Cl)c(Cl)c21,0.744 µM (active),inactive,inactive,,inactive,,inactive,inactive,inactive,inactive,,inactive,0.0114 µM (active),,,,,,,
Cc1ccc2n[nH]nc2c1,,inactive,inactive,,inactive,inactive,inactive,inactive,inactive,inactive,inactive,inactive,,,,,,,,
O=[N+]([O-])c1cc(C(F)(F)F)ccc1Cl,,inactive,inactive,,inactive,inactive,inactive,inactive,inactive,inactive,inactive,inactive,,,,,,,,
CCCCC/C=C/C=C/C=O,,inactive,,20 µM (active),inactive,,,inactive,inactive,,inactive,,36.1 µM (active),30.3 µM (active),23.7 µM (active),,32.3 µM (active),,,
CC(=O)[C@H]1CC[C@H]2[C@@H]3CC=C4C[C@@H](O)CC[C@]4(C)[C@H]3CC[C@]12C,,inactive,inactive,,inactive,inactive,inactive,inactive,inactive,inactive,inactive,inactive,10.9 µM (active),6.96 µM (active),,,,1.86 µM (active),,
C[C@H]1C[C@@H]2[C@H]([C@@H](O)C[C@@]3(C)[C@H]2CC[C@]3(O)C(=O)CO)[C@@]2(C)C=CC(=O)C=C12,,,inactive,0.15 µM (active),inactive,inactive,inactive,inactive,,inactive,inactive,,4.62 µM (active),,,,,,471 nM (active) and 1.18 µM (active),0.15 µM (active)
OC1OC[C@@H](O)[C@H](O)[C@H]1O (stereo partly specified),,inactive,inactive,,inactive,inactive,inactive,inactive,inactive,inactive,inactive,inactive,,,,,,,,
CCC(=O)OCc1ccccc1,,inactive,inactive,,inactive,inactive,inactive,inactive,inactive,inactive,inactive,inactive,,,,,,,,
Nc1cc([N+](=O)[O-])ccc1Cl,,inactive,inactive,,inactive,inactive,inactive,inactive,inactive,inactive,inactive,inactive,,,,,,,,

SMILES,AC50 [1],outcome [2],outcome [3],AC50 [4],outcome [5],outcome [6],outcome [7],outcome [8],outcome [9],outcome [10],outcome [1],outcome [4],AC50 [6],AC50 [7],AC50 [3],AC50 [8],AC50 [10],AC50 [5],AC50 [2],AC50 [9]
O=C(O)c1cn(C2CC2)c2cc(N3CCNCC3)c(F)cc2c1=O,,inactive,inactive,,inactive,inactive,inactive,inactive,inactive,inactive,inactive,,,,,,,,,
C=C[Si](OCC)(OCC)OCC,,inactive,inactive,,inactive,inactive,inactive,inactive,inactive,inactive,inactive,inactive,,,,,,,,
CC(=O)O[C@]1(C(C)=O)CC[C@H]2[C@@H]3C[C@H](C)C4=CC(=O)CC[C@]4(C)[C@H]3CC[C@@]21C,,,inactive,,,,inactive,inactive,,inactive,inactive,inactive,0.604 µM (active),,,,,14.7 µM (active),0.0082 µM (active),0.0082 µM (active)
CCCCCCCCC=O,,inactive,inactive,,inactive,inactive,inactive,inactive,inactive,inactive,inactive,inactive,,,,,,,,
Cc1ccc(Nc2ccc(O)c3c2C(=O)c2ccccc2C3=O)cc1,,inactive,inactive,,inactive,inactive,inactive,inactive,inactive,inactive,inactive,inactive,,,,,,,,
C=C(C)C(=O)O[C@H]1C[C@@H]2CC[C@@]1(C)C2(C)C,20 µM (active),,,7.53 µM (active),inactive,,,,inactive,,,,12.4 µM (active),23.5 µM (active),8.32 µM (active),27.1 µM (active),13.2 µM (active),,22.3 µM (active),
CCc1c(C)cc(N)c(CC)c1N,,inactive,inactive,,inactive,inactive,inactive,inactive,inactive,inactive,inactive,inactive,,,,,,,,
CC(=O)/C=C/C1=C(C)CCCC1(C)C,,inactive,inactive,,inactive,inactive,inactive,inactive,inactive,inactive,inactive,inactive,,,,,,,,
CC(C)Oc1ccccc1O,,inactive,inactive,,inactive,inactive,inactive,inactive,inactive,inactive,inactive,inactive,,,,,,,,
O=C=NC1CCC(CC2CCC(N=C=O)CC2)CC1 (stereo unspecified),,inactive,inactive,,,inactive,,inactive,inactive,inactive,inactive,inactive,,0.0151 µM (active),,,,0.0156 µM (active),,
NCCNCCN,,inactive,inactive,,inactive,inactive,inactive,inactive,inactive,inactive,inactive,inactive,,,,,,,,
CC(=O)Nc1ccccc1O,,inactive,inactive,,inactive,inactive,inactive,inactive,inactive,inactive,inactive,inactive,,,,,,,,
CC[Si](OC(C)=O)(OC(C)=O)OC(C)=O,,inactive,inactive,,inactive,inactive,inactive,inactive,inactive,inactive,inactive,inactive,,,,,,,,
CCCCC(CC)COCCC#N (stereo unspecified),,inactive,inactive,,,inactive,inactive,inactive,inactive,inactive,inactive,inactive,,,,,,0.151 µM (active),,
BrC1CCC(Br)C(Br)CCC(Br)C(Br)CCC1Br (stereo unspecified),,inactive,inactive,,inactive,inactive,,inactive,inactive,inactive,inactive,inactive,,0.11 µM (active),,,,,,
C#C[C@]1(O)CC[C@H]2[C@@H]3CCC4=Cc5oncc5C[C@]4(C)[C@H]3CC[C@@]21C,,inactive,inactive,,,,,inactive,inactive,,inactive,inactive,0.92 µM (active),3.97 µM (active),,,20 µM (active),33.9 µM (active),,
O=C1CCCCCCCCCCCCCCO1,12.7 µM (active),,,29 µM (active),,,,,,,,,31 µM (active),20 µM (active),28.4 µM (active),32.6 µM (active),30.9 µM (active),30 µM (active),36.8 µM (active),29.8 µM (active)
CCCCCCCCCCCCCCCCCC(=O)OCC(CC)CCCC (stereo unspecified),,inactive,inactive,,inactive,inactive,inactive,inactive,inactive,inactive,inactive,inactive,,,,,,,,
CC1COc2ccccc2N1C(=O)C(Cl)Cl (stereo unspecified),3.04 µM (active),inactive,,0.0828 µM (active),inactive,inactive,,inactive,inactive,,,,,8.84 µM (active),2.96 µM (active),,5.64 µM (active),,,
CC(C)(COC(=O)c1ccccc1)COC(=O)c1ccccc1,,inactive,inactive,,inactive,inactive,inactive,inactive,inactive,inactive,inactive,inactive,,,,,,,,
CCCCC(CC)COC(=O)/C=C\C(=O)OCC(CC)CCCC (stereo unspecified),,inactive,inactive,,inactive,inactive,inactive,inactive,inactive,inactive,inactive,inactive,,,,,,,,
O=C(O)c1ccc([N+](=O)[O-])cc1,,inactive,inactive,,inactive,inactive,inactive,inactive,inactive,inactive,inactive,inactive,,,,,,,,
CC1CCC(C(C)CS)CC1S (stereo unspecified),,,,22.3 µM (active),,,,,,,inactive,,30.9 µM (active),29.6 µM (active),35.8 µM (active),36.5 µM (active),29.7 µM (active),20 µM (active),20 µM (active),20 µM (active)
c1ccc2c(c1)c1cccc3ccc4cccc2c4c31,,inactive,inactive,,,inactive,inactive,inactive,inactive,inactive,inactive,inactive,,,,,,,,
O=C(O)c1cn(-c2ccc(F)cc2)c2cc(N3CCNCC3)c(F)cc2c1=O,,inactive,inactive,,inactive,inactive,inactive,inactive,inactive,inactive,inactive,inactive,,,,,,,,

# From PubChem BioAssay (EPA / NIEHS)
